Many of the other results were omitted from the sample, so hits are more common in it than they were.
Dicer processing = human Dicer pre-microRNA cleavage inhibition. Q9UPY3. cat-ELCCA pre-miR-21 Dicer processing, chemiluminescence; stronger effect = higher value. z-score at 25 µM. 6% of 47,000 active; in the data active = z-score above about 3, passing the limit was not always enough;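 note: higher signal means more uncleaved substrate so more Dicer inhibition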
Numbers stand for hits; – = inactive.

SMILES	Dicer processing
C=CCSc1nnnn1-c1ccc(OC(=O)C=C(C)C)cc1	–
C=CCN1C(=O)C2(/C(=C(/O)c3ccccc3)C(=O)C(=O)N2CCN2CCOCC2)c2ccccc21 (stereo unspecified)	–
Cc1ccc(-n2nnnc2SCCOc2ccc(C)c(C)c2)cc1	9.75
Cc1ccc(-c2nnc(Nc3ccc(O)cc3)c3ccccc23)cc1S(=O)(=O)N(C)C	–
COc1nc(NCC(C)C)nc(Oc2ccc(=O)[nH]n2)n1	–
Cc1ccc(N2C(=O)c3oc4ccccc4c(=O)c3C2c2ccc(Br)cc2)nc1 (stereo unspecified)	–
S=C(N/N=C/c1ccccc1)Nc1ccccc1	–
Cc1cc(NCCc2ccc(Cl)cc2)c2nncn2n1	–
Cn1c(=O)oc2cc(S(=O)(=O)Nc3ccc(C(=O)O)cc3)ccc21	–
O=C(O)/C=C/C(=O)NC1CCN(c2nccc(C(F)(F)F)n2)CC1	–
CC(C)(C)NC(=O)c1cnn2c1NC(c1ccc(F)cc1)CC2C(F)(F)F (stereo unspecified)	–
CC(=O)COc1nc2c(c(-c3ccco3)c1C#N)CCc1ccccc1-2	–
CSc1sc(Br)c2c1/C(=N/OC(=O)c1ccccc1Cl)CC(C)(C)C2	–
COc1ccc(N=C(N)N=C(N)N)cc1	6.29
CCOC(=O)C1CCN(Cc2ccccc2)CC1=O (stereo unspecified)	–
COC(=O)CSc1cc(C(F)(F)F)nc2cc(C(C)(C)C)nn12	–
COc1ccc(C2CC(=O)C3=C(C2)Nc2ccccc2NC3c2ccc(OC)cc2OC)cc1 (stereo unspecified)	3
CCOCCOC(=O)C1=C(C)NC2=C(C(=O)CC(c3ccccc3)C2)C1c1cccc2ccccc12 (stereo unspecified)	5.19
COc1ccc(-n2cc3c(=O)n(C)c(=O)n(C)c3c2)cc1	–
COc1cc(C(F)(F)F)nc2c(C(=O)NNC(=O)c3ccc(Cl)cc3)scc12	–
CN1CCN(CC(=O)N2c3ccccc3Sc3ccc(Cl)cc32)CC1	–
CCOC(=O)N1CCc2c(sc(N)c2C#N)C1	–
Cc1nnc(NC(=O)C2c3ccccc3Oc3ccccc32)s1	4.9
CCCCN1Cc2c(n(Cc3ccccc3)c3cc(-c4ccccc4)nn3c2=O)C1=O	–
CCOC(=O)c1cnc2cc(-c3cccs3)[nH]n2c1=O	–
SMILES	Dicer processing
CCCc1c(SC(=O)N(C)C)ccc2c(C)cc(=O)oc12	–
Cc1nc2c(cnn2-c2ccccc2)c(=O)n1/N=C/c1ccc2c(c1)OCO2	–
O=C1c2cccc3cccc(c23)C(=O)N1CC(=O)N1CCc2ccccc21	3.8
Clc1ccc(CSc2nnc(SCc3ccc(Cl)cc3)s2)cc1	–
NNC(=O)c1cn2cc(C(F)(F)F)cc(Cl)c2n1	4.8
CCOCCOC(=O)C1=C(C)NC2=C(C(=O)CC(C)(C)C2)C1c1ccc(OC)c(Br)c1 (stereo unspecified)	–
Cc1nc2nc(C)c(CCC(C)C)c(=O)n2[nH]1	–
Cc1ccc(NC(=O)C2Sc3nnc(C)n3NC2c2ccc(Cl)cc2)c(Br)c1 (stereo unspecified)	–
CCCOc1ccccc1C1C(C(=O)OCC)=C(C)NC2=C1C(=O)CC(c1ccccc1)C2 (stereo unspecified)	–
NC(=O)c1c(NC(=O)COc2ccccc2Br)sc2c1CCCC2	–
Nc1cccc(-c2cc(C(=O)O)c3ccccc3n2)c1	–
C=CCOc1ccc(C2c3c(oc4ccccc4c3=O)C(=O)N2c2ccccn2)cc1 (stereo unspecified)	4.08
C=CC[n+]1ccc(/C=C2\Sc3ccccc3N2C)c2ccccc21	–
C=CCN1C(=O)SC(CC(=O)O)C1=O (stereo unspecified)	–
O=C(Oc1cccc2cccnc12)c1ccco1	–
Cc1nc2ccccn2c1-c1ccnc(SCC(=O)N(c2ccccc2)C2CCCCC2)n1	–
Cc1cccc(C)c1Nc1nc2c(C)cc(C)c(C)c2s1	4.2
Cc1ccc2oc3c(c(=O)c2c1)C(c1ccccc1F)N(c1ccccn1)C3=O (stereo unspecified)	3.27
CCOC(=O)N1CCC(N/C=C(\C#N)S(=O)(=O)c2cccnc2)CC1	–
O=C1C(Oc2ccc(Cl)cc2)C(c2ccc3c(c2)OCO3)N1CC1CCCO1 (stereo unspecified)	–
CSc1cccc(-n2c(=O)n(Cc3ccccc3)c(=O)c3[nH]cnc32)c1	–
CC1(C)CC(=O)C2=C(C1)Nc1ccccc1NC2c1cc(Cl)ccc1O (stereo unspecified)	3.9
CCOC(=O)c1c(C)oc2ccc(OC)cc12	–
Cc1cc(C)cc(CC(C(=O)O)C(C)C(=O)O)c1 (stereo unspecified)	–
O=C1CC(c2ccccc2Cl)c2cc3c(cc2N1)CCC3 (stereo unspecified)	–
Clc1cccc(CNCc2ccc3c(c2)OCO3)c1	–

Source: PubChem (Center for Chemical Genomics, University of Michigan)
